From PubChem BioAssay
The source made the active and inactive calls.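 How the source made its calls: active means at least 20% inhibition of 6-phosphogluconate dehydrogenase activity; inactive means the rest.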 Where a SMILES comes first, the peptide text is derived from it.

molecular target: 6-phosphogluconate dehydrogenase, decarboxylating (Homo sapiens) (UniProt P52209); assay: inhibition of human phosphogluconate dehydrogenase – biochemical, recombinant enzyme, NADPH absorbance, primary screen (AID 1159550); settings: recombinant 6PGD, NADPH absorbance 341 nm; at 10 µM; hits give high values
Sequence (P52209 whole entry, looked up): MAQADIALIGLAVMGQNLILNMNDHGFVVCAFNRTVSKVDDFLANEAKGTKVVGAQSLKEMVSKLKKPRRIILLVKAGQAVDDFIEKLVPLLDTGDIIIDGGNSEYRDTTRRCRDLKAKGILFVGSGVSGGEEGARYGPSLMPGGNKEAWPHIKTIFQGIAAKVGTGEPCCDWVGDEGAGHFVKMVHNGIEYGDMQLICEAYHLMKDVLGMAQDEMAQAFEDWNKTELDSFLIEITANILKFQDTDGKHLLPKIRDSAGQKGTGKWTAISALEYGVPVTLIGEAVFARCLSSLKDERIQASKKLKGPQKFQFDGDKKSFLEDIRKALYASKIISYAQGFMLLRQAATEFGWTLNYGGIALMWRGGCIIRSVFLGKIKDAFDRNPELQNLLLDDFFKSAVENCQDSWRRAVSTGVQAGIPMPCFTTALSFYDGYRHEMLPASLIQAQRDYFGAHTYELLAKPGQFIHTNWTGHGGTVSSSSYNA

inhibition, inactive:
CCCc1occc(=O)c1/C=C/O -1.45%
CC(CCC(=O)O)C1CCC2C3CCC4CCCCC4(C)C3CCC12C (configuration not stated) 14%
Oc1ccc2c(c1)OC(c1ccc(O)c(O)c1)C(O)C2 (configuration not stated) 6.96%
Nc1ncnc2c1ncn2C1CC(O)C(CO)O1 (configuration not stated) 2.59%
CC(C)CCC[C@@H](C)[C@H]1CC[C@H]2[C@@H]3CC[C@H]4CCCC[C@]4(C)[C@H]3CC[C@]12C 11.6%
C=C(C)/C=C1/C=CC(=O)C(C)=C1 -4.6%
C#CC1(O)CCC2C3CCc4cc(O)ccc4C3CCC21C (configuration not stated) 14.4%
CC(=O)Oc1ccc(-c2cc(=O)c3c(OC(C)=O)cc(OC(C)=O)cc3o2)cc1 -7.11%
COc1cc(O)c2c(=O)c(-c3ccccc3)coc2c1 -1.53%
Cc1cc(=O)c2c(O)c(C)c(O)cc2o1 15%
CC1=C2C(=COC(C)C2C)C(=O)C(C(=O)O)=C1O (configuration not stated) 10.6%
O[n+]1ccccc1[S-].O[n+]1ccccc1[S-].[Zn] 12.7%
CCC(=O)OCC(=O)[C@@]1(OC(=O)CC)[C@@H](C)CC2C3CCC4=CC(=O)C=C[C@]4(C)[C@@]3(F)C(O)C[C@@]21C (some centres not stated) -9.91%
C/C=C(/C)C(=O)O[C@H]1Cc2c(ccc3ccc(=O)oc23)OC1(C)C 9.34%
COC(=O)C[C@H]1C(C)(C)C(=O)[C@@H]2CC3=C4CC(OC)O[C@@H](c5ccoc5)[C@]4(C)CCC3[C@@]1(C)C2=O (some centres not stated) -2.67%
COc1cc2c(cc1O)[C@@H](Cc1ccc(O)cc1)N(C)CC2 0.499%
CCC(C)C(N)C1=NC(C(=O)NC(CC(C)C)C(=O)NC(CCC(=O)O)C(=O)NC(C(=O)NC2CCCCNC(=O)C(CC(N)=O)NC(=O)C(CC(=O)O)NC(=O)C(Cc3cnc[nH]3)NC(=O)C(Cc3ccccc3)NC(=O)C(C(C)CC)NC(=O)C(CCCN)NC2=O)C(C)CC)CS1 (configuration not stated) -5.55%
COc1ccccc1/C=C/C(=O)O 11.5%
C[C@H](C[C@@H](O)[C@@H]1OC1(C)C)[C@@H]1CC[C@]2(C)C3=CC[C@H]4C(C)(C)C(=O)CC[C@]4(C)[C@H]3CC[C@@]12C -0.309%
CC(C)(O)[C@@H]1Cc2cc3ccc(=O)oc3cc2O1 -0.979%
NCCCC[C@H](N)C(=O)N[C@@H](Cc1ccccc1)C(=O)N[C@@H](Cc1ccc(O)cc1)C(=O)O (H-Lys-Phe-Tyr-OH) 6.75%
CC(=O)O[C@H]1CC[C@]2(C)[C@H]3C(=O)C=C4[C@@H]5[C@@H](C)[C@H](C)CC[C@]5(C(=O)O)CC[C@@]4(C)[C@]3(C)CC[C@H]2C1(C)C 4.87%
CCOc1ccc(C(=O)c2cc(O)c(OC)c(OC)c2O)cc1 0.271%
COc1cc2c(cc1OC)[C@@H]1C(=O)c3c(O)cc4c(c3O[C@@H]1CO2)C=CC(C)(C)O4 12.7%
CC(=O)O[C@@H]1C[C@H]2C(C)(C)C(=O)[C@@H]3O[C@@H]3[C@]2(C)[C@H]2CC[C@@]3(C)[C@H](c4ccoc4)OC(=O)[C@H]4O[C@]43[C@@]21C -3.37%
COC(=O)c1c(Cl)c(Cl)c(C(=O)OC)c(Cl)c1Cl -11.1%
C=C1C(=O)OC2C[C@]3(C)[C@H](C(C)=CC[C@@H]3O)[C@@H](O)C12 (some centres not stated) 18.1%
